Potency data for eight molecules are collected here from PubChem BioAssay (Tox21).

Records with an inconclusive call do not appear. Entries that show only a call come without a potency. Activity calls are given as the source filed them. The call rests on the fitted dose curve; in most records, active means well fitted inhibition curve with a large enough effect in the repeat runs; inconclusive means weak or mixed curves; inactive means no such curve, though single readings can be large or run the other way.

The target of the experiment is Aromatase (Homo sapiens) (UniProt P11511). Description: qHTS assay to identify aromatase inhibitors (AID 743083). Further: nearly all actives have a fitted effect of over 55% in size. To be noted: MCF-7 aro ERE, testosterone-driven ERE luciferase, 24 h; series mostly up to 70.3 µM.
Sequence of Aromatase (Homo sapiens) (P11511 whole entry, looked up): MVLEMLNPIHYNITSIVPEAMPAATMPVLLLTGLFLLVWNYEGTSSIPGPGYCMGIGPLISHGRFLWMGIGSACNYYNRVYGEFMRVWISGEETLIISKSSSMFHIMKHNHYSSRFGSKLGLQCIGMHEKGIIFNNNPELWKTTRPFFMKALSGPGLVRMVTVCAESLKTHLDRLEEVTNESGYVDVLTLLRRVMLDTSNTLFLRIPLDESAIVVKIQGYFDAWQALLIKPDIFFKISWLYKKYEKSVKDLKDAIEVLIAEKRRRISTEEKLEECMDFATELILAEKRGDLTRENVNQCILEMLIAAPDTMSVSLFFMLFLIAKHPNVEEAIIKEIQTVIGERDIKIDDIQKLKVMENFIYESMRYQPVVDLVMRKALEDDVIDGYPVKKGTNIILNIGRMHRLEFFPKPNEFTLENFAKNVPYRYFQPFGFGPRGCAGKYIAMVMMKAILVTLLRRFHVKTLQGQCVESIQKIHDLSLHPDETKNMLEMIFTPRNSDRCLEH
For `CCCCN(CCCC)CCCC`, the Potency result was “inactive”.
The value for `CC(C)c1ccc(S(=O)(=O)O)cc1` was “inactive”.
Regarding `c1ccc(OCCOc2ccccc2)cc1`, the Potency result is “inactive”.
For `CC(=O)c1ccccc1`, the Potency entry is “inactive”.
`O=C(OCCOCCOC(=O)c1ccccc1)c1ccccc1`: the Potency result was “inactive”.
Consider `C/C=C1/CC2C=CC1C2` (stereo not drawn), for which the Potency result is “inactive”.
Take `CCCCCCOCCO`: the Potency entry was “inactive”.
Next, `OC[C@H]1O[C@@](CO)(O[C@H]2O[C@H](CO)[C@@H](O)[C@H](O)[C@H]2O)[C@@H](O)[C@@H]1O`: “inactive”.
